KDM5B inh – inhibitors of human KDM5B histone demethylase; Potency, µM (highest dose often 57.7 µM), most hits filed as inhibitors; KDM5B demethylase, FDH-coupled NADH fluorescence (FDH is formaldehyde dehydrogenase); AID 1347165; 220,000 compounds, 2.6% hits; Q9UGL1; also: potency is read from the fitted curve at half-maximal effect; 0% is about no effect; nearly all actives have a fitted effect of over 70% in size
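KDM5BΔAP (200 nM final) in 50 mM HEPES pH 7.5, 0.01% Tween-20 was preincubated 10 min at RT with compound over a concentration range. Substrate mix (H3K4me3 12.5 µM, α-KG 25 µM, Fe²⁺, ascorbate, NAD⁺, FDH) was added, and NADH fluorescence change over 30 min gave dose-response curves.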
HEK293 viab – cell viability loss counter-screen; AID 1671193; HEK-293-SNCA-luc viability, GF-AFC fluorescence, 24 h; Potency, µM (highest dose often 57.1 µM), without a hit: top-dose activity change, negative = cytotoxicity, most hits filed as cytotoxic; 150,000 compounds, 0.12% hits;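 also: potency is read from the fitted curve at half-maximal effect; 0% = DMSO-treated cells and -100% = medium-only wells without cells; nearly all actives have a fitted effect of over 30% in size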
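HEK-293-SNCA-luc cells (1500/well) plated 24 h, then exposed 24 h to a dilution series; GF-AFC added 30 min at 37C, fluorescence 405/540 nm; normalised to medium-only and DMSO wells, Hill fit.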
IP6K1 inhibitor – IP6K1 kinase inhibition; IP6K1 kinase, ADP-Glo luminescence, 2 h; stronger effect = lower value; activity change, % (series mostly up to about 58 µM); 140,000 compounds, 0.81% hits; in the data active = activity change below about -25%; also: % is scaled to controls: 0 for no effect and ±100 for the full control effect
Target sequence (Q92551 whole entry, looked up): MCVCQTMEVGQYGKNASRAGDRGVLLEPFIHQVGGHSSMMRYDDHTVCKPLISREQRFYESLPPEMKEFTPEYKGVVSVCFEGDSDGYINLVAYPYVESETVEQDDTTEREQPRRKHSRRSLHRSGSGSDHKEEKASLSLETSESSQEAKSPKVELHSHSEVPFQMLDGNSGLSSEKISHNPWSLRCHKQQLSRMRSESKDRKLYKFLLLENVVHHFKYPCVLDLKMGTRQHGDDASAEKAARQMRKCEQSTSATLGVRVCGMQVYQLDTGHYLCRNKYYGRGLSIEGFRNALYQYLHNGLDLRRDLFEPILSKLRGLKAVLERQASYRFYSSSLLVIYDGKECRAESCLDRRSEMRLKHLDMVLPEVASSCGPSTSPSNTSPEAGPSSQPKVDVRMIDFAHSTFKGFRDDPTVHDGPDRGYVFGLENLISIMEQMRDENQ
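ADP-Glo luminescence measures ADP made by human IP6K1 during a 2 h RT reaction with ATP/IP6 (mix at 1.3 mM/130 uM); top library doses 57.5 and 19.1 uM final.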
SNCA expr inhib – SNCA gene expression inhibition | HEK-293 SNCA-luciferase knock-in, luminescence, 24 h | 140,000 compounds, 0.17% hits | Potency, µM (top dose mostly 57.2 µM), without a hit: at the top dose activity change, negative = inhibition, hits mostly inhibitors;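 also: potency is read from the fitted curve at half-maximal effect; plate controls were DMSO cells for no effect and cell-free wells for full effect; nearly all actives have a fitted effect of over 45% in size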
IP6K1 conf – confirmation of human IP6K1 inhibitors | AID 1645852 | Potency, µM (doses to about 49 µM), for the others: at the top dose activity change, negative = inhibition, most hits filed as inhibitors | 1,200 compounds, 13% hits | recombinant IP6K1 kinase, ADP-Glo luminescence, 2 h | shares compounds with IP6K1 inhibitor; also: potency is read from the fitted curve at half-maximal effect; % is scaled to controls: 0 for no effect and ±100 for the full control effect; nearly all actives have a fitted effect of over 65% in size
* = called active by the depositor; i = inactive; ? = inconclusive; . = no result given; ! = not confirmed by another sample; [ ] = dose if it differs, or a comment. Compounds with a hit are over-represented: about 2.8% of the library has one in this group of screens. Unless noted, calls follow the shape of the dose curve; as a rule, active = well fitted curve in the direction sought with a large enough effect; inconclusive = small, poorly fitted or top-dose-only effect, or another doubt; inactive = no such curve, though single readings can be large; an effect the other way counts as inactive or inconclusive.

SMILES	KDM5B inh	HEK293 viab	IP6K1 inhibitor	SNCA expr inhib	IP6K1 conf
COc1ccccc1NC(=O)Nc1ccc2n(c1=O)C[C@H]1C[C@@H]2CN(C2CCOCC2)C1	16µM*	-8%	4	-6%	.
Clc1cc(Cl)cc(CN2Cc3ccccc3-n3nncc3C2)c1	i	.	.	.	.
Cc1ccc(Cn2cccc(C(=O)Nc3cc(C)on3)c2=O)cc1	i	17%	14	?	.
O=C1OC(c2ccc(O)c(S(=O)(=O)O)c2)(c2ccc(O)c(S(=O)(=O)O)c2)c2c(Br)c(Br)c(Br)c(Br)c21	.	2%[23.9 µM]	-65*	-38%[25.6 µM]	21µM*
O=C1CC(C(=O)O)CN1 (stereo not given)	i	.	.	.	.
Cc1noc(C)c1COc1ccc(CC(=O)N2CCN(CC(=O)N3CCCCC3)CC2)cc1	i	.	.	.	.
c1ccc2c(c1)OCC(C1=NCCN1)O2 (stereo not given)	.	?	-44*	-27%	-8%
COc1ccc2c(c[n+](C)c3c4cc5c(cc4ccc23)OCO5)c1OC	.	?	.	?	?
O=C(O)[C@]12CN(Cc3ccncc3)C[C@H]1CN(C1CCOCC1)C2	?	-5%	-11	-20%	.
COc1cc2c(cc1Oc1ccccc1)NC(=O)C21CCN(c2nc(C)cnc2C)CC1	32µM*	?	-32*	?	?
COc1cc2c(cc1OCC1CC1)NC(=O)C21CCN(C(=O)c2cccnc2)CC1	i	7%[87.6 µM]	-25*	9%[87.6 µM]	-4%
NC(=O)CN1C(=O)CO[C@H]2CN(C3CCC3)C[C@H]21	i	1%[87.6 µM]	9	-14%[87.6 µM]	.
C[C@H](CN1CCOCC1)C(C(=O)N1CCCC1)(c1ccccc1)c1ccccc1	.	48%	-24	69%	.
CC[C@]1(O)CC[C@H]2[C@@H]3CCC4=CCCC[C@@H]4[C@H]3CC[C@@]21C	.	-21%[23.9 µM]	-28*	-3%[25.6 µM]	?
CC[C@@H](C)[C@H]1C(=O)O[C@H](C(C)C)C(=O)N(C)[C@@H](C(C)C)C(=O)O[C@H](C(C)C)C(=O)N(C)[C@@H](C(C)C)C(=O)O[C@H](C(C)C)C(=O)N1C	.	?	21	.	.
CN1CCN(C(=O)Cc2c[nH]c3ncc(-c4ccc5c(c4)OCO5)cc23)CC1	?	12%[87.6 µM]	-27*	-19%[87.6 µM]	?
COc1ccc([C@@H]2CN(C(=O)Cc3nonc3C)[C@@H]3C4CCN(CC4)[C@@H]32)cc1	i	-1%	-38*	-2%	-15%
Cn1cc(C(=O)N2CC[C@@](C)(O)[C@@H](O)C2)c2ccccc21	i	-4%	5	?	.
COc1cc2c(cc1OCC1CC1)NC(=O)C21CCN(c2nc(C)cc(C)n2)CC1	i	-4%[87.6 µM]	-25*	?	2%
CN1CCN(C(=O)Cc2cccn2-c2ccc(F)cc2)CC1	i	1%	6	31%	.
CNCc1ccc2c(c1)OCO2	?	-15%[87.6 µM]	-2	-2%[87.6 µM]	.
Cc1cccc(OCC(=O)N2CCN(Cc3cc(=O)n4nc(-c5ccccc5Cl)sc4n3)CC2)c1	i	4%	-30*	10%	3%
N[C@@H](Cc1ccc(Oc2cc(I)c(O)c(I)c2)c(I)c1)C(=O)O	.	21%[23.9 µM]	-54*	15%[25.6 µM]	?
N#CC1(c2ccccc2)CCN(C(=O)c2cn(CC3CCCNC3)nn2)CC1 (stereo not given)	i	0%	-2	-30%	.
c1cnc(N2CC[C@@]3(CCCNC3)C2)nc1	.	-3%	.	-14%	.
SMILES	KDM5B inh	HEK293 viab	IP6K1 inhibitor	SNCA expr inhib	IP6K1 conf
CN(C(=O)C(c1ccccc1)c1ccccc1)[C@H](CN1CC[C@H](O)C1)c1ccccc1	.	-12%	-8	.	.
O=C1c2ccccc2C(=O)C1C(=O)C(c1ccccc1)c1ccccc1	.	-10%[23.9 µM]	-28*	-43%[25.6 µM]	?
Cc1cccn2c(CC(=O)N3CCN(C)[C@@H]4CS(=O)(=O)C[C@@H]43)cnc12	28µM*	0%	9	30%	.
COc1cccc(Nc2cc3c(cn2)CN(C)CCN3)c1	?	-1%[87.6 µM]	-2	38%[87.6 µM]	.
CC(C)NC(=O)N1C[C@@H]2C[C@H](C1)c1ccc(-c3cccc(C(F)(F)F)c3)c(=O)n1C2	i	-1%[87.6 µM]	16	?	.
Cc1ccc([N+](=O)[O-])[c]2c1[O][Hg]2	.	?	-83*	?	1µM*

Assay outcomes deposited in PubChem BioAssay by National Center for Advancing Translational Sciences (NCATS).
